Among the data in PubChem BioAssay (EPA / NIEHS) are outcome and AC50 values, retold here.

Active and inactive are the calls of the source. The calls were made as follows: active = hit-call score of the fitted dose curve at least 0.9, where 1 is the maximum; inactive = score below 0.9.

A word on the AC50: it is the midpoint of the concentration-response curve, whichever way the signal moves.

Sequence of Retinoic acid receptor alpha (Homo sapiens) (P10276 whole entry, looked up): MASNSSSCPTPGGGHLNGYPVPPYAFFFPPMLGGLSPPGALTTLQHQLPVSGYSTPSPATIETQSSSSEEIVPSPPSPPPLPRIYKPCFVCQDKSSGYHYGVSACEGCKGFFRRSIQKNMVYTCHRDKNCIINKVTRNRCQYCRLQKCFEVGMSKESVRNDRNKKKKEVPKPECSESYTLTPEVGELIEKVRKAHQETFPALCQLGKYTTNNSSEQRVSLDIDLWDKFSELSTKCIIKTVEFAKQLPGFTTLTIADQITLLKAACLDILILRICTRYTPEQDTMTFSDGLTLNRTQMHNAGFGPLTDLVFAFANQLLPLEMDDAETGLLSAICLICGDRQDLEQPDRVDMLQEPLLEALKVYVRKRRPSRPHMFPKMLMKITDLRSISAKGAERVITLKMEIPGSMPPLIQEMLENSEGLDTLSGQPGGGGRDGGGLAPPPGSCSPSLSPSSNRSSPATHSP
Sequence of Transcription factor E2F1 (Homo sapiens) (Q01094 whole entry, looked up): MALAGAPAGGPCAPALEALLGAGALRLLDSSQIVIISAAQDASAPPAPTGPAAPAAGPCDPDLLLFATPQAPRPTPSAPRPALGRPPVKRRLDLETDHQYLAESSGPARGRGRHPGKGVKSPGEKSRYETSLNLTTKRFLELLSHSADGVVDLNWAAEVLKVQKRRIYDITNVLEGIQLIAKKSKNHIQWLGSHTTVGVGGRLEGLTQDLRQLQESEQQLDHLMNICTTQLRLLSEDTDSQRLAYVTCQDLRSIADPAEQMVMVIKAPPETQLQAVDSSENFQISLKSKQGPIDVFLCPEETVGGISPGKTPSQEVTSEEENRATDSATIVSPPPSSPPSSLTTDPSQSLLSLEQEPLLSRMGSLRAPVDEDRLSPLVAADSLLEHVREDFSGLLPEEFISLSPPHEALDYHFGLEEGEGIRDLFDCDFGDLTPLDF

The first experiment has as its target Retinoic acid receptor alpha (Homo sapiens) (UniProt P10276). Kind of experiment: ATG_DR5_RAR_CIS: Attagene CIS-FACTORIAL HepG2 Assay for human Retinoic Acid Receptor Alpha (RARE), DR5 submotif (AID 2282934).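 As to AC50: reporter responds to endogenous RAR alpha beta and gamma in HepG2 not RARA alone.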 To be noted: HepG2 Attagene cis-factorial RARE DR5 reporter, mRNA; actives raise or lower the signal. In outline: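 Read-out: DR5-driven reporter transcript measured by RT-PCR, 6-FAM primer extension, HpaI digest and capillary electrophoresis. Human HepG2 liver cells carry transiently transfected cis-element reporter constructs; dosing lasts 24 h. Gain or loss of signal fitted against DMSO baseline.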
As for `COc1ccccc1C=O`, the call was inactive.
As to `O=c1cccc[nH]1`, the call was inactive.
For `CCCCCCCCCCCC(=O)Cl`, the AC50 was 65.6 µM (active).
Consider `CCN=C1C=CC(=C(c2ccc(N(CC)CC)cc2)c2ccc(N(CC)CC)cc2)c2ccccc21`, for which the compound was classed as inactive.
Same read-out and setting: the same measure for `NC(=O)C(F)(F)C(F)(F)C(F)(F)F`: “inactive”.
On the same count and under the same terms, the same measure for `CC(C)CC=C(C=O)c1ccccc1`: “inactive”; for `OCC(F)(F)C(F)(F)C(F)(F)C(F)(F)C(F)(F)C(F)(F)C(F)(F)C(F)(F)CO`: “inactive”; for `F[Si-2](F)(F)(F)(F)F`: “inactive”.
Take `NC(=O)C(F)(F)C(F)(F)C(F)(F)C(F)F`: the compound was called inactive.
With `O=C(O)C(F)(F)OC(F)(F)C(F)(F)OC(F)(F)C(F)(F)OC(F)(F)F`, the compound was classed as inactive.
In the case of `CCCCC(CC)COC(=O)c1ccc(N(C)C)cc1` (centres undefined), the result was inactive.
The same measure, in the same setting: the same measure for `CCCCCCCCCCCCCC[P+](CCCC)(CCCC)CCCC`: “inactive”.
Still for that read-out and setting: to `C=CCOC(=O)CC(C)C` belongs “inactive”; to `O=C=Nc1cccc2c(N=C=O)cccc12`, “inactive”.
Same read-out and setting: the same measure for `CC(O)C#CC(C)O` (centres undefined): “inactive”; for `CCOCN(C(=O)CS(=O)(=O)O)c1c(C)cccc1CC`: “inactive”.

The next experiment has as its target Transcription factor E2F1 (Homo sapiens) (UniProt Q01094). The experiment in a line: ATG_E2F_CIS: Attagene CIS-FACTORIAL HepG2 Assay for human E2F Transcription Factor 1 (AID 2282935). Conditions: HepG2 Attagene cis-reporter, E2F reporter RNA transcripts; actives raise or lower the signal. The method in brief: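 Transient MRTU transfection of HepG2; 24 h compound exposure; RNA → oligo(dT) RT → PCR → FAM label → HpaI cut → CE fluorescence. Gain/loss of signal fit against DMSO.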
Consider `CCC(Cc1c(I)cc(I)c(N)c1I)C(=O)O` (centres undefined), for which the call was inactive.
Take `C=C(C)CCCC`: the result was inactive.
Consider `OCC(F)(F)C(F)(F)C(F)(F)C(F)(F)C(F)(F)C(F)(F)CO`, for which the compound was classed as inactive.
`C[C@]12CC[C@H]3C(=CCc4cc(O)ccc43)[C@@H]1CCC2=O`: the compound was called inactive.
Still for that read-out and setting: to `Oc1ccc(C2(c3ccc(O)c(C4CCCCC4)c3)CCCCC2)cc1C1CCCCC1` belongs “inactive”; to `O=C(O)CCC(F)(F)C(F)(F)C(F)(F)C(F)(F)C(F)(F)C(F)(F)C(F)(F)F`, “inactive”.
Still for that read-out and setting: the same measure for `NCC(F)(F)C(F)(F)C(F)(F)C(F)(F)C(F)(F)C(F)(F)F`: “inactive”.
Regarding `CC(C)C(=O)OCc1ccccc1`, the compound was classed as inactive.
In the case of `CO[Si](C)(CCC(F)(F)C(F)(F)C(F)(F)C(F)(F)C(F)(F)C(F)(F)F)OC`, the compound was called inactive.
Still for that read-out and setting: to `CCCCCCCCCc1ccc(OCCO)cc1` belongs “inactive”.
Take `FC(F)(F)C(F)(F)C(F)(F)C(F)(F)C(F)(F)C(F)(F)C(F)(F)CCI`: the compound was called inactive.
As to `C[Si](C)O[Si](C)C`, the call was inactive.
The same measure, in the same setting: the same measure for `Cc1cnccn1`: “inactive”; for `NCC(F)(F)C(F)(F)C(F)(F)C(F)(F)C(F)(F)C(F)(F)C(F)(F)C(F)(F)F`: “inactive”.
On the same count and under the same terms, to `OCC(F)(F)C(F)(F)C(F)(F)CO` belongs “inactive”; to `CN(C)C(C)(C)CO`, “inactive”.
`Nc1cc([N+](=O)[O-])cc(Cl)c1O`: the outcome was inactive.
Same read-out and setting: to `CCCCCCCCCCCCC[N+](C)(C)Cc1ccccc1` belongs “inactive”; to `OCCCc1cccnc1`, “inactive”; to `O=C(Cl)C(F)(F)C(F)(F)C(F)(F)C(F)(F)C(F)(F)C(F)(F)C(F)(F)F`, “inactive”.
The same measure, in the same setting: the same measure for `Cc1cc(C)c(O)c(C(C)(C)C)c1`: “inactive”; for `CCC(=O)OC(C)c1ccccc1` (centres undefined): “inactive”.
The same measure, in the same setting: to `COc1ccccc1C=O` belongs “inactive”.
As for `O=c1cccc[nH]1`, the result was inactive.
Consider `CCCCCCCCCCCC(=O)Cl`, for which the compound was called inactive.
Still for that read-out and setting: to `CCN=C1C=CC(=C(c2ccc(N(CC)CC)cc2)c2ccc(N(CC)CC)cc2)c2ccccc21` belongs “inactive”; to `NC(=O)C(F)(F)C(F)(F)C(F)(F)F`, “inactive”.
Turning to `CC(C)CC=C(C=O)c1ccccc1`, the outcome was inactive.
The same measure, in the same setting: the same measure for `OCC(F)(F)C(F)(F)C(F)(F)C(F)(F)C(F)(F)C(F)(F)C(F)(F)C(F)(F)CO`: “inactive”; for `F[Si-2](F)(F)(F)(F)F`: “inactive”.
Same read-out and setting: the same measure for `NC(=O)C(F)(F)C(F)(F)C(F)(F)C(F)F`: “inactive”.
For the compound `O=C(O)C(F)(F)OC(F)(F)C(F)(F)OC(F)(F)C(F)(F)OC(F)(F)F`, the call was inactive.
The same measure, in the same setting: to `CCCCC(CC)COC(=O)c1ccc(N(C)C)cc1` (centres undefined) belongs “inactive”; to `CCCCCCCCCCCCCC[P+](CCCC)(CCCC)CCCC`, “inactive”; to `C=CCOC(=O)CC(C)C`, “inactive”.
On to `O=C=Nc1cccc2c(N=C=O)cccc12`, for which the result was inactive.
As for `CC(O)C#CC(C)O` (centres undefined), the compound was classed as inactive.
For the compound `CCOCN(C(=O)CS(=O)(=O)O)c1c(C)cccc1CC`, the compound was classed as inactive.
